The values below come from PubChem BioAssay (NCATS).

Assay [1] has as its target Lysosomal acid glucosylceramidase (Homo sapiens) (UniProt P04062). The experiment in a line: Glucocerebrosidase-p2 (AID 348; in the data active = potency below about 10 µM; also: potency is read from the fitted curve at half-maximal effect). Conditions: purified GBA, blue fluorogenic substrate, 40 min. The gist of the method: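 Normal human glucocerebrosidase (0.2 nM) with blue fluorogenic substrate (80 uM final) in citrate/phosphate pH 5.9 with 10mM sodium taurocholate, 0.01% tween-20; 40 min RT, NaOH/glycine stop; fluorescence Ex 365/Em 440; AC50 from a titration from 0.6 nM upwards.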

Assay [2] in a line: AP1 Signaling Pathway (AID 357).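 Also: ME-180 reporter cells stimulated with EGF at its EC50 level; % is scaled to controls: 0 for no effect and ±100 for the full control effect.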 To be noted: ME-180 AP-1-bla reporter, EGF-induced, beta-lactamase ratio, 5 h; at 7.69 µM (top of the series) unless noted. The gist of the method:
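First, ME-180 AP-1-bla cells were cultured overnight at 37 °C in low-serum Opti-MEM. Next, titrated compounds with EC50 EGF were incubated 5 hours. Finally, CCF4 was added for 2.5 hours and the 460/530 nm ratio recorded.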

Assay [3] addresses Cytochrome P450 1A2 (Homo sapiens) (UniProt P05177). The assay can be described thus: p450-cyp1a2 (AID 410; calls by dose curve; also: potency is read from the fitted curve at half-maximal effect;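 as to activity change, negative = inhibition: -100% = full effect of reference inhibitor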). Conditions: recombinant CYP1A2, luciferin-ME demethylation, luminescence; series mostly up to 11.4 µM. The essentials:
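20nM CYP1A2, 100uM Luciferin-ME (=Km), 100mM KPO4; cpd 10 min RT; +NADPH regen, 60 min RT; stop/detect 20 min; luminescence. Normalized to furafylline 57 uM = full inhibition.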

The nature of assay [4]: NFAT Signaling Pathway (AID 444).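 Also: carbachol stimulus at about its EC50 of 1 µM final; % is scaled to controls: 0 for no effect and ±100 for the full control effect.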 To be noted: Jurkat NFAT-bla M1, carbachol, beta-lactamase ratio, 5 h; at 7.69 µM (top of the series) unless noted. The essentials:
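Jurkat cells carrying an NFAT-driven β-lactamase reporter and co-transfected muscarinic M1 receptor were treated with compound plus carbachol (1 uM final, an EC50 level) for 5 h at 37 °C. CCF4 loading followed for 1 h at RT; 460/530 nm ratio gave %activity.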

Assay [5] is described as follows: Stat Signaling Pathway (AID 446).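 Also: ME-180 cervical cancer cells given 40 pM IL-6 alongside compound; SIE-controlled beta-lactamase reporter measured as 460/530 nm FRET emission ratio; % is scaled to controls: 0 for no effect and ±100 for the full control effect.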 To be noted: ME-180 SIE beta-lactamase reporter, IL-6 stimulated, 5 h; at 7.69 µM (top of the series) unless noted. The essentials: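 Emission at 460 and 530 nm (excitation 405 nm) reports SIE-controlled beta-lactamase in ME-180 cells. Cells received compound with 40 pM IL-6 for 5 hrs at 37 C; data scaled between 300 pM IL-6 and 125 nM JAK-inhibitor controls.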

Assay [6] deals with Glucocorticoid receptor (Homo sapiens) (UniProt P04150). The assay can be described thus: GR-GFP Redistribution (AID 450;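 active = compounds whose dose series gives a full or clear partial fitted curve of increased nuclear translocation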; also: potency is read from the fitted curve at half-maximal effect). Conditions: U2OS GR-GFP nuclear translocation, laser cytometry, 2 h.
Assay [7] has the same target. The assay can be described thus: GR-EFC Redistribution (AID 451; calls by dose curve; also: potency is read from the fitted curve at half-maximal effect). To be noted: CHO-K1 GR-EFC translocation, beta-gal luminescence, 2 h. The gist of the method: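 CHO-K1 cells stably expressing nuclear-localized β-gal enzyme acceptor and GR fused C-terminally to the enzyme donor fragment; ligand-driven nuclear translocation restores β-gal by complementation. Compounds titrated up to 46 uM final, 2 h at 37 °C; luminescence read.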

The target in assay [8] is Mitogen-activated protein kinase 10 (Mus musculus) (UniProt Q61831). The assay can be described thus: JNK3 AlphaScreen Assay (AID 530).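 Also: kinase came from lysate of stimulated human HepG2 cells; signal reports phosphorylation of biotinylated GST-cJun 1-79 at Ser73 with 10 µM ATP; % is scaled to controls: 0 for no effect and ±100 for the full control effect.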 Conditions: JNK3 lysate, c-Jun phosphorylation; series mostly up to 11.4 µM. The essentials:
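Biotinylated GST-cJun(1-79) served as substrate for JNK3 in HepG2 lysates stimulated with IL-1beta and TNF-alpha. ATP was 10 uM final, pH 7.6. Ser73 phosphorylation was quantified by AlphaScreen (680 nm excitation).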

The target in assay [9] is 3',5'-cyclic-AMP phosphodiesterase 4B (Homo sapiens) (UniProt Q07343). The assay can be described thus: qHTS Assay for Inhibitors of PDE-IV (AID 607; active = well fitted activation curve with a large enough effect in the main read-out, with a control signal flat, not every such curve was filed as active; also: % of control where 0% means no effect). To be noted: HEK293 ACTOne CNG channel cells, membrane potential fluorescence; series mostly up to 22.9 µM. The essentials: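 The readout is membrane depolarisation from a cAMP-sensing CNG channel, detected with a potential dye at ex 535/em 590. Cells were HEK293-derived (endogenous PDE-IV) at 1000 cells/well, titrated up to 22.9 uM final.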

Assay [10] deals with Cytochrome P450 3A4 (Homo sapiens) (UniProt P08684). The experiment in a line: qHTS Assay for Inhibitors and Substrates of Cytochrome P450 3A4 (AID 884; active = well fitted curve in the direction sought with a large enough effect; an effect the other way counts as inactive or inconclusive; also: potency is read from the fitted curve at half-maximal effect; nearly all actives have a fitted effect of over 50% in size). To be noted: recombinant CYP3A4, Luciferin-PPXE luminescence; series mostly up to 57.1 µM. The gist of the method: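 Luminescent readout of luciferin produced by CYP3A4 (20 nM) dealkylation of Luciferin-PPXE, 25 uM (its KM). NADPH-driven reaction ran 60 min at RT after 10 min compound preincubation; data scaled to 57 uM ketoconazole as 100% inhibition.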

The target is the same in assay [11]. The assay can be described thus: qHTS Assay for Activators of Cytochrome P450 3A4 (AID 885; active = well fitted curve in the direction sought with a large enough effect; an effect the other way counts as inactive or inconclusive; also: nearly all actives have a fitted effect of over 65% in size). To be noted: recombinant CYP3A4, Luciferin-PPXE luminescence, 60 min; series mostly up to 11.4 µM. The essentials: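 Activators are scored by enhanced luminescence from CYP3A4 conversion of luciferin-PPXE (25uM, equal to KM) to luciferin, after 60 min at RT with an NADPH-regenerating system.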

The target of assay [12] is Cytochrome P450 2C19 (Homo sapiens) (UniProt P33261). The experiment in a line: qHTS Assay for Inhibitors and Substrates of Cytochrome P450 2C19 (AID 899; active = well fitted curve in the direction sought with a large enough effect; an effect the other way counts as inactive or inconclusive; also: nearly all actives have a fitted effect of over 60% in size; also: potency is read from the fitted curve at half-maximal effect). Conditions: recombinant CYP2C19, luciferin-H EGE luminescence; series mostly up to 11.4 µM. The essentials: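 In 50mM KPO4, the reaction held 5nM enzyme and KM-level (10uM) Luciferin-H EGE; it ran 60 min at 37C after NADPH regeneration and a 10 min compound preincubation. Luminescence values were scaled to 57uM ketoconazole as complete inhibition.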

A short description of assay [13]: qHTS Assay for Identification of Small Molecule Agonists for Hypoxia Response Element Signaling Pathway (AID 914; active = well fitted activation curve with a large enough effect in the signal ratio, with a control signal flat, not every such curve was filed as active; the % refers to the signal ratio; also: % of control where 0% means no effect). Conditions: ME-180 (cervical carcinoma) HRE-bla reporter, beta-lactamase ratio, CoCl2, 17 h; activation: hits give high values. The essentials:
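HRE-bla ME-180 cells with beta-lactamase reporter under hypoxia response element, compounds with EC50 CoCl2 for 17 hours at 37 C. CCF4 substrate, 460nm/530nm emission ratio gave %Activity; AC50 from titration series.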

Assay [14] is described as follows: Confirmation and Secondary Assay for Modulators of Hemoglobin Beta Chain Splicing at IVS2 654 locus (AID 910; active = well fitted curve in the direction sought with a large enough effect; an effect the other way counts as inactive or inconclusive; also: % of control where 0% means no effect). Conditions: HeLa EGFP-654 splicing reporter, GFP fluorescence, 48 h; series mostly up to 38.3 µM. The essentials:
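HeLa cells stably carrying EGFP interrupted by mutant beta-globin IVS2-654 intron (CMV-driven) were treated with compound for 2 days at 37C; corrected splicing was scored as total peak GFP intensity per well (488 nm excitation, 500-520 nm emission).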

A short description of assay [15]: Confirmation and Secondary Assay for Modulators of Hemoglobin Beta Chain Splicing at IVS2 705 locus (AID 930; active = well fitted curve in the direction sought with a large enough effect; an effect the other way counts as inactive or inconclusive; also: % of control where 0% means no effect). Conditions: HeLa EGFP-705 splicing reporter, GFP fluorescence, 48 h; series mostly up to 38.3 µM. The gist of the method: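 HeLa cells stably carrying EGFP interrupted by mutant beta-globin intron 2 (IVS2-705) treated 2 days at 37C with compound; 500 nM antisense PNA as control. Correct splicing read as total peak GFP intensity per well by laser-scanning cytometry.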

Values without a mark were called inactive. Inconclusive results are not listed. Activity calls are given as the source filed them. Unless noted, calls follow the shape of the dose curve; as a rule, active = well fitted curve in either direction with a large enough effect (not every such curve was filed as active); inconclusive = small, poorly fitted or top-dose-only effect, or another doubt; inactive = flat fitted curve, though single readings scatter. Bounds are passed on as bounds.

Glucocorticoid receptor (Homo sapiens), sequence (P04150 whole entry, looked up, the tested form may be a part): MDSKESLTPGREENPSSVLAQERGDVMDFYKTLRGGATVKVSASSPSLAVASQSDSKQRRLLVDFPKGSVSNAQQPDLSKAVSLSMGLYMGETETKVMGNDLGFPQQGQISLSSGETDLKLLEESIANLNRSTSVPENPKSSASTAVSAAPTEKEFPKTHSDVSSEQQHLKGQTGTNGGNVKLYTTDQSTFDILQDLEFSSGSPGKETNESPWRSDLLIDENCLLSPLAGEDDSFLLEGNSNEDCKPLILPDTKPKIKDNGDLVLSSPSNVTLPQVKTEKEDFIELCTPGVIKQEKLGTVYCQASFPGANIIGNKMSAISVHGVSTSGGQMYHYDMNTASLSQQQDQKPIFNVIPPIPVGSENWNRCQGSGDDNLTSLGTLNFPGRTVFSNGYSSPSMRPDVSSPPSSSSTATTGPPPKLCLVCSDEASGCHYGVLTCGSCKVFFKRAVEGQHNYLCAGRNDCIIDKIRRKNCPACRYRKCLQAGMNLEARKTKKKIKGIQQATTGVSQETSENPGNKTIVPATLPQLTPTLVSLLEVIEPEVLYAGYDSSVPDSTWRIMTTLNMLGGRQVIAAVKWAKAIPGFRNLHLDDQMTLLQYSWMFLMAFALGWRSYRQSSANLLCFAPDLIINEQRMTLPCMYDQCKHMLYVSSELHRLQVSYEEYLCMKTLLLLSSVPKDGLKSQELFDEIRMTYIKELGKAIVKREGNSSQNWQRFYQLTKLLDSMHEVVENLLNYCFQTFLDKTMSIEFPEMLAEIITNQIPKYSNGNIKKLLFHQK
3',5'-cyclic-AMP phosphodiesterase 4B (Homo sapiens), sequence (Q07343 whole entry, looked up): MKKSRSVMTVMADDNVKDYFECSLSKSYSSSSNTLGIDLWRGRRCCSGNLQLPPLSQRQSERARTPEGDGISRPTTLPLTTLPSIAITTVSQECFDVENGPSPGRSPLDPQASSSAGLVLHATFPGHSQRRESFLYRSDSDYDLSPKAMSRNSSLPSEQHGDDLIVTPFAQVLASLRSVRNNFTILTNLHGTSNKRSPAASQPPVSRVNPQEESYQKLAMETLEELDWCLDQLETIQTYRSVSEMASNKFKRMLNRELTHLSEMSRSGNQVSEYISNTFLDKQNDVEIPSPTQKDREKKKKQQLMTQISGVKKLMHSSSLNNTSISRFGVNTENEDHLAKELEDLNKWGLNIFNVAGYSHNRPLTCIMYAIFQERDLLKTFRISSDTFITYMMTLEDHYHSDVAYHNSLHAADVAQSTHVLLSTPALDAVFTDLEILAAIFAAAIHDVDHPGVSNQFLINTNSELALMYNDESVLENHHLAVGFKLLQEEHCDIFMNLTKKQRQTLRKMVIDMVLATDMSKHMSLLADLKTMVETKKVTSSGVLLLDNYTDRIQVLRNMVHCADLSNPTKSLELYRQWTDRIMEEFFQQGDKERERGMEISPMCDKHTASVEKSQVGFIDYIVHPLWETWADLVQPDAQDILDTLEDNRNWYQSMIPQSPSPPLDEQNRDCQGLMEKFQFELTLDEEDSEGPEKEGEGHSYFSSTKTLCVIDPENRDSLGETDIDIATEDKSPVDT
Lysosomal acid glucosylceramidase (Homo sapiens), sequence (P04062 whole entry, looked up): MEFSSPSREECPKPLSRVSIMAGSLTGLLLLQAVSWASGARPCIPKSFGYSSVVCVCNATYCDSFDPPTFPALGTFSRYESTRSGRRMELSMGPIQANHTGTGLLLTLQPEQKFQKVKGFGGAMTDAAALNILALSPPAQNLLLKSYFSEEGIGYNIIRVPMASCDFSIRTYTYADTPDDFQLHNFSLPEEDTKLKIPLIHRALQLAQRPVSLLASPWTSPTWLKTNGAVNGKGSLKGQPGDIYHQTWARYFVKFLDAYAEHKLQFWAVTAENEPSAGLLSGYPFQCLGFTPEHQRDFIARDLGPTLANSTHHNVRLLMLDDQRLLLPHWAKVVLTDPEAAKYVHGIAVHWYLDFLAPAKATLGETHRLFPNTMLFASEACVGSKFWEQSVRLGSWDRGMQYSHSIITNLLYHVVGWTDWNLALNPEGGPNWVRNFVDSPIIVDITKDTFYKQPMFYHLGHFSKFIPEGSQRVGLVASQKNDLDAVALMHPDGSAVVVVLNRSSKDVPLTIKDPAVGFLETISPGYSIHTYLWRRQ
Cytochrome P450 3A4 (Homo sapiens), sequence (P08684 whole entry, looked up): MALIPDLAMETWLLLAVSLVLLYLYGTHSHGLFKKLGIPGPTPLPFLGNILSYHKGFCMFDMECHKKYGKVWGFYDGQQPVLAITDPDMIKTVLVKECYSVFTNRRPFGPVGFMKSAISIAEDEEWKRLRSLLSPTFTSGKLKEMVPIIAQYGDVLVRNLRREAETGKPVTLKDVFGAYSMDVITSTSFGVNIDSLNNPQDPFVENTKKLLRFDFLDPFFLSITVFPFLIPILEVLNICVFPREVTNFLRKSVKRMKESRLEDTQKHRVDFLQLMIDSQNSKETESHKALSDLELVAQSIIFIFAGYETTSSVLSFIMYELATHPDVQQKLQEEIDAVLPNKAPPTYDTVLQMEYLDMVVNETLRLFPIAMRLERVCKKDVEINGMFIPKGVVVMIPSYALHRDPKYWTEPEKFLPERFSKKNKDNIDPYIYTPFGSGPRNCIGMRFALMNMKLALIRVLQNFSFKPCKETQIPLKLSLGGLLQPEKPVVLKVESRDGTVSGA
Cytochrome P450 1A2 (Homo sapiens), sequence (P05177 whole entry, looked up): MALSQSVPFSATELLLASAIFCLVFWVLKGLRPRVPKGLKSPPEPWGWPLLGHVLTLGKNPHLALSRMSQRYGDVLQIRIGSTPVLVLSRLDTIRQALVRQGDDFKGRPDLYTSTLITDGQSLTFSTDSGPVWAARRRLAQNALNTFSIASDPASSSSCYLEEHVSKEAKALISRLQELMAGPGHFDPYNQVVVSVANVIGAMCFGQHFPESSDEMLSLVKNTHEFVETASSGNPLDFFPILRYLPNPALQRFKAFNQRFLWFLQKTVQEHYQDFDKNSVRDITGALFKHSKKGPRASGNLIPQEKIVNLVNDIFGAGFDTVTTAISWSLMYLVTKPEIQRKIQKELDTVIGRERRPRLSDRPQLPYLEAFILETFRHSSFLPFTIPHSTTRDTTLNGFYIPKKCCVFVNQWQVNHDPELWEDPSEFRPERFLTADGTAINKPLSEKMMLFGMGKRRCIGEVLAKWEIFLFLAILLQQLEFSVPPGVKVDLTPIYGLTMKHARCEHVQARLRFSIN
Cytochrome P450 2C19 (Homo sapiens), sequence (P33261 whole entry, looked up): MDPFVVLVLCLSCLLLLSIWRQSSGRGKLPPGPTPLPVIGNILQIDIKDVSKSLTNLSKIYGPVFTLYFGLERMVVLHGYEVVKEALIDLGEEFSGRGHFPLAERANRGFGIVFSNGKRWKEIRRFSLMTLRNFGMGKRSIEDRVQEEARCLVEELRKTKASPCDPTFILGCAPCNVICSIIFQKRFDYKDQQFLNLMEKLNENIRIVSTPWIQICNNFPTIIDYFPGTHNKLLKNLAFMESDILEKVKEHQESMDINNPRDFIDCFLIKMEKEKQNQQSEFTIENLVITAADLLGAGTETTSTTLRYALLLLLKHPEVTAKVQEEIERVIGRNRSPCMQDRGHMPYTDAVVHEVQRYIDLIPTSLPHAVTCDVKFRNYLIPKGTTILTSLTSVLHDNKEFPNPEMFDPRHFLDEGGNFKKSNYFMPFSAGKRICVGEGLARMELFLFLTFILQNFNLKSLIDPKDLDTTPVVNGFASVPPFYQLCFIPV

As to `Nc1cccc(OCc2nc(N)nc(N)c2-c2ccc(Cl)cc2)c1`, the Potency was greater than 11.4 µM in assay [1]; 158 nM (active) in [3]; greater than 46 µM in [6]; greater than 9.22 µM in assay [7]; 1.58 µM (active) in assay [10]. The activity change, negative = inhibition in assay [2] was 6.37%; in assay [4] it was -4.61%. Besides, the activity, negative = inhibition in [5] was 6.21%. Further, the Potency entry in assay [8], in assay [9] and in [11] was “inactive” each time.

With `Cc1ccc(S(=O)(=O)Nc2cc(=O)[nH]c3c2CCC3)cc1`, the Potency in [1] was greater than 11.4 µM; in assay [3], 3980 nM (active); in assay [6] it was greater than 46 µM; in assay [7] it was greater than 9.22 µM; in assay [10] it was 3.16 µM (active); in assay [12], 631 nM (active). The figures for the activity change, negative = inhibition in [2] and in assay [4] were 6.25% and 9.14%, respectively. The activity, negative = inhibition in assay [5] was -3.68%. Moreover, the Potency entry in assay [8], in [9] and in [11] was “inactive” throughout. In assay [13], the activation is 2.61%.

With `C(=N/Nc1nnc2c(n1)[nH]c1ccccc12)/c1cccnc1`, the Potency is greater than 11.4 µM in assay [1]; 631 nM (active) in [3]; greater than 46 µM in assay [6]; greater than 9.22 µM in assay [7]; 3.98 µM (active) in [10]. Besides, the activity change, negative = inhibition in [2] is -0.49%; in [4], 1.85%. The activity, negative = inhibition in [5] was -7.13%. Further, the Potency entry in [8], in assay [9] and in assay [11] was “inactive” throughout.

As for `O=C(CSc1nc2ccccc2c2ccccc12)c1ccccc1`, the Potency in assay [1] was greater than 11.4 µM; in assay [3], 251 nM (active); in assay [6], greater than 46 µM; in assay [7], greater than 9.22 µM. In addition, the activity change, negative = inhibition was -2.08% in assay [2] and 10.2% in assay [4]. Besides, the activity, negative = inhibition in assay [5] was -4.01%. Moreover, the Potency entry in [8], in [9] and in assay [11] was “inactive” in each case.

With `Cn1c(=O)c2[nH]c(CCCCc3nc4c([nH]3)c(=O)n(C)c(=S)n4C)nc2n(C)c1=S`, the Potency was greater than 11.4 µM in assay [1], greater than 46 µM in [6], greater than 9.22 µM in [7] and 1.26 µM (active) in [10]. The activity change, negative = inhibition in assay [2] was 1.54%; in assay [3], -13.8% [at 2.29 µM]; in assay [4], -2.84%. The activity, negative = inhibition in [5] was -5.06%. Moreover, the Potency entry in [8], in [9], in assay [11] and in assay [12] was “inactive” throughout.

Consider `Cc1cnc(CNc2nc(-c3cccnc3)nc3ccccc23)cn1`, for which the Potency in [1] was greater than 11.4 µM; in assay [3], 2510 nM (active); in assay [6] it was greater than 46 µM; in assay [7] it was greater than 46 µM; in [10] it was 3.98 µM (active). Besides, the results for the activity change, negative = inhibition in [2] and in [4] were -11.8% and 0.457%, respectively. Further, the activity, negative = inhibition in assay [5] was -9.76%. Also, the Potency entry in [8], in assay [9] and in assay [11] was “inactive” in each case. For the same compound, the compound was classed as inactive in assay [14] and in [15].
